In PubChem BioAssay (NCI) one finds growth inhibition data, which are given here for seven compounds.

Where “and” joins values, the source holds several entries; their conditions need not be identical. Equal values may be shown once. This is part of a sample that, as a whole, favours compounds with a hit. Of some 79,000 tested, about 15% had one in any assay. Where a structure was tested more than once in an assay, its records may differ in their call. Calls of active or inactive are those of the source. Rule as the data show it: active = growth inhibition above about 70%; inactive = the rest.

Test [1] can be described thus: NCI Yeast Anticancer Drug Screen. Data for the rad50 strain (AID 155).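 Also: 0% = growth of vehicle-only cultures of the same strain.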 The following applies: S. cerevisiae rad50 strain growth inhibition, stronger effect = higher value. The procedure, abridged:
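Relative growth inhibition (compound vs vehicle) was measured in yeast with a defined repair-gene alteration.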

Test [2] is described as follows: NCI Yeast Anticancer Drug Screen. Data for the mec2-1 strain (AID 157). Conditions: S. cerevisiae mec2-1 strain, stronger effect = higher value. The procedure, abridged:
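Compounds were applied to mec2-1 yeast cells. Their growth was then compared with that of vehicle-treated cultures to give growth inhibition.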

A short description of test [3]: NCI Yeast Anticancer Drug Screen. Data for the sgs1 mgt1 strain (AID 161).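 Also: 0% = growth of cultures given vehicle only.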 Conditions: S. cerevisiae sgs1 mgt1 strain, stronger effect = higher value. The procedure, abridged: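 This yeast growth screen uses a strain with defined DNA-repair lesions; compound-treated growth is compared with vehicle-treated growth.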
Test [4] in a line: NCI Yeast Anticancer Drug Screen. Data for the cln2 rad14 strain (AID 165).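 Also: 0% = growth equal to vehicle treated cultures.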 Conditions: S. cerevisiae cln2 rad14 strain, stronger effect = higher value. The gist of the method: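 Strain: cln2 rad14 yeast, altered in cell cycle control and DNA damage repair. Read-out: growth inhibition vs vehicle.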
Test [5] is described as follows: NCI Yeast Anticancer Drug Screen. Data for the bub3 strain (AID 167). Conditions: S. cerevisiae bub3 mutant strain, stronger effect = higher value. The gist of the method:
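Screening used yeast with an engineered genetic alteration affecting cell cycle control. Compound-exposed cultures were compared with vehicle cultures, and reduced growth was taken as inhibition.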

The nature of test [6]: NCI Yeast Anticancer Drug Screen. Data for the mlh1 rad18 strain (AID 175). The following applies: S. cerevisiae mlh1 rad18 strain growth inhibition, stronger effect = higher value. The procedure, abridged: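 A repair-deficient yeast strain is exposed to test compound, and growth is scored relative to vehicle-treated controls.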
[7] abbreviates: at 5.0 µM (retest, dose inferred, filed as 0.5).
Setting [8] is: at 50.0 µM (retest, dose inferred, filed as 5.0).

As to `N#CC1Sc2ccccc2N1C(=O)OCc1ccccc1` (stereo unspecified), the growth inhibition in test [1] (setting [7]) was 7% (inactive); in test [1] (setting [8]) it was 86% (active); in test [1] (at 50.0 µM), 90.1% (active); in test [2] (setting [7]), 4% (inactive); in test [2] (setting [8]), 86% (active); in test [2] (at 50.0 µM), 86.8% (active). Moreover, the growth inhibition was 11% (inactive) in test [3] (setting [7]); 89% (active) in test [3] (setting [8]); 94% (active) in test [3] (at 50.0 µM); 11% (inactive) in test [4] (setting [7]); 82% (active) in test [4] (setting [8]); 81.2% (active) in test [4] (at 50.0 µM). Also, the growth inhibition is 20% (inactive) in test [5] (setting [7]); 91% (active) in test [5] (setting [8]); 93.5% (active) in test [5] (at 50.0 µM); 9% (inactive) in test [6] (setting [7]); 90% (active) in test [6] (setting [8]); 91.8% (active) in test [6] (at 50.0 µM).

Regarding `CC(C)OP(=O)(OC(C)C)C(=Nc1ccccc1)NNc1ccc([N+](=O)[O-])cc1`, the growth inhibition is -22% (inactive) in test [1] (setting [7]); -15% (inactive) in test [1] (setting [8]); 71.1% (active) in test [1] (at 50.0 µM); -21% (inactive) in test [2] (setting [7]); 2% (inactive) in test [2] (setting [8]); 16.6% (inactive) in test [2] (at 50.0 µM). For the same compound, the growth inhibition in test [3] (setting [7]) was -13% (inactive); in test [3] (setting [8]) it was 15% (inactive); in test [3] (at 50.0 µM) it was 22.7% (inactive); in test [4] (setting [7]), -33% (inactive); in test [4] (setting [8]), -6% (inactive); in test [4] (at 50.0 µM), -18.8% (inactive). Further, the growth inhibition in test [5] (setting [7]) is -17% (inactive); in test [5] (setting [8]) it was -20% (inactive); in test [5] (at 50.0 µM) it was 43.6% (inactive); in test [6] (setting [7]), -8% (inactive); in test [6] (setting [8]), 7% (inactive); in test [6] (at 50.0 µM), 44% (inactive).

For the compound `Cc1cccc(Cc2ccccc2Cl)c1O`, the growth inhibition was 0% (inactive) in test [1] (setting [7]); 93% (active) in test [1] (setting [8]); 83.2% (active) in test [1] (at 50.0 µM); -1% (inactive) in test [2] (setting [7]); 93% (active) in test [2] (setting [8]); 38% (inactive) in test [2] (at 50.0 µM). The growth inhibition in test [3] (setting [7]) was 1% (inactive); in test [3] (setting [8]), 80% (active); in test [3] (at 50.0 µM), 89.2% (active); in test [4] (setting [7]), -7% (inactive); in test [4] (setting [8]), 84% (active); in test [4] (at 50.0 µM), 98.6% (active). Besides, the growth inhibition in test [5] (setting [7]) was -1% (inactive); in test [5] (setting [8]), 82% (active); in test [5] (at 50.0 µM) it was 89.8% (active); in test [6] (setting [7]) it was -2% (inactive); in test [6] (setting [8]), 81% (active); in test [6] (at 50.0 µM), 46.2% (inactive).

Consider `CCOc1ccc(NC(=O)/C(=C\c2ccc(C)cc2)C(C)=O)cc1`, for which the growth inhibition in test [1] (setting [7]) is -17% (inactive); in test [1] (setting [8]), -1% (inactive); in test [1] (at 50.0 µM), -32% (inactive) and 8.1% (inactive); in test [2] (setting [7]), -2% (inactive); in test [2] (setting [8]), -3% (inactive); in test [2] (at 50.0 µM), -2.3% (inactive) and -25.1% (inactive). Moreover, the growth inhibition in test [3] (setting [7]) was 9% (inactive); in test [3] (setting [8]), -4% (inactive); in test [3] (at 50.0 µM), 2.9% (inactive) and 3.65% (inactive); in test [4] (setting [7]) it was -6% (inactive); in test [4] (setting [8]), 5% (inactive); in test [4] (at 50.0 µM) it was -24.8% (inactive) and -8.15% (inactive). For the same compound, the growth inhibition in test [5] (setting [7]) was -3% (inactive); in test [5] (setting [8]) it was -5% (inactive); in test [5] (at 50.0 µM), -2.4% (inactive) and -19.2% (inactive); in test [6] (setting [7]), -3% (inactive); in test [6] (setting [8]), -5% (inactive); in test [6] (at 50.0 µM), 6% (inactive) and 0.5% (inactive).

Consider `O=C(NCCCCCCNC(=O)n1cc(F)c(=O)[nH]c1=O)NCCCOCCOCCOCCOCCOCCOCCOCCOCCOCCOCCOCCOCCOCCOCCOCCOCCOCCOCCOCCOCCOCCCNC(=O)C(O)C(O)C(OC1OC(CO)C(O)C(O)C1O)C(O)CO` (stereo unspecified), for which the growth inhibition in test [1] (setting [7]) was 11% (inactive); in test [1] (setting [8]), 95% (active); in test [1] (at 50.0 µM), 74.3% (active); in test [2] (setting [7]) it was 7% (inactive); in test [2] (setting [8]) it was 78% (active); in test [2] (at 50.0 µM), 89% (active). For the same compound, the growth inhibition is 30% (inactive) in test [3] (setting [7]); 81% (active) in test [3] (setting [8]); 81.5% (active) in test [3] (at 50.0 µM); 16% (inactive) in test [4] (setting [7]); -5% (inactive) in test [4] (setting [8]); 27.1% (inactive) in test [4] (at 50.0 µM). Further, the growth inhibition in test [5] (setting [7]) was 1% (inactive); in test [5] (setting [8]), 4% (inactive); in test [5] (at 50.0 µM), 48.4% (inactive); in test [6] (setting [7]), 19% (inactive); in test [6] (setting [8]), 97% (active); in test [6] (at 50.0 µM), -10.2% (inactive).

In the case of `O=C1C=CC(=CC=C2C=CN(CCCCCCCCCCCO)C=C2)C=C1`, the growth inhibition in test [1] (setting [7]) is 12% (inactive) and 36% (inactive); in test [1] (setting [8]), 93% (active) and 3% (inactive); in test [1] (at 50.0 µM), 88.8% (active) and 49.2% (inactive); in test [2] (setting [7]), 6% (inactive) and 40% (inactive); in test [2] (setting [8]) it was 90% (active) and -2% (inactive); in test [2] (at 50.0 µM), 85.5% (active) and 65% (inactive). Besides, the growth inhibition in test [3] (setting [7]) was -10% (inactive) and 44% (inactive); in test [3] (setting [8]) it was 93% (active) and 2% (inactive); in test [3] (at 50.0 µM) it was 87.6% (active) and 62.8% (inactive); in test [4] (setting [7]), 7% (inactive) and 18% (inactive); in test [4] (setting [8]), 91% (active) and -8% (inactive); in test [4] (at 50.0 µM), 82.7% (active) and 57.4% (inactive). The growth inhibition in test [5] (setting [7]) is -3% (inactive) and 34% (inactive); in test [5] (setting [8]), 98% (active) and 2% (inactive); in test [5] (at 50.0 µM), 83% (active) and 50.6% (inactive); in test [6] (setting [7]), 10% (inactive) and 37% (inactive); in test [6] (setting [8]) it was 80% (active) and 1% (inactive); in test [6] (at 50.0 µM), 88% (active) and 59.2% (inactive).

Turning to `O=[N+]([O-])c1c(Cl)nc2ccccn12`, the growth inhibition is 2% (inactive) in test [1] (setting [7]); 26% (inactive) in test [1] (setting [8]); 14.4% (inactive) in test [1] (at 50.0 µM); 3% (inactive) in test [2] (setting [7]); 28% (inactive) in test [2] (setting [8]); 26.1% (inactive) in test [2] (at 50.0 µM). The growth inhibition in test [3] (setting [7]) was 2% (inactive); in test [3] (setting [8]) it was 27% (inactive); in test [3] (at 50.0 µM), 31.1% (inactive); in test [4] (setting [7]), 2% (inactive); in test [4] (setting [8]), 15% (inactive); in test [4] (at 50.0 µM) it was -0.55% (inactive). The growth inhibition was 0% (inactive) in test [5] (setting [7]); 14% (inactive) in test [5] (setting [8]); -2.05% (inactive) in test [5] (at 50.0 µM); 2% (inactive) in test [6] (setting [7]); 26% (inactive) in test [6] (setting [8]); 70.5% (active) in test [6] (at 50.0 µM).
